FXN GAA850 act – frataxin GAA850 promoter activation | HEK293 lucGAA850 FXN promoter luciferase reporter, 24 h; percent of 10 µM SAHA response | activation, % at 6 µM | hit rate 0.56% among 360,000;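 active = activation above the average of all compounds screened plus 3 SD, cutoff fixed separately per campaign, cut at about 7.5% in these data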;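 also: 0% = DMSO wells and 100% = 10 µM SAHA wells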
esBAF inh – blocks esBAF chromatin remodeling in mouse ES cells | Bmi1-luciferase knock-in reporter, 24 h; 100% = twice the neutral-well signal | hit rate 2% among 350,000 | reporter increase, % at 12.5 µM | AID 602393; in the data active = activation above about 40%; inconclusive = no clear call, values can overlap the other calls;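 also: 0% = median of the plate's neutral control wells and 100% = double that signal; a rise in the Bmi1 reporter signal indicates esBAF inhibition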
MITF TRPM1 HTS – MITF TRPM1 promoter activation in melanoma cells. AID 588334. activation, % at 12.5 µM. hit rate 0.75% among 300,000. SK-MEL-5 TRPM1-promoter luciferase, 24 h; % of positive control, neutral wells = 0;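 active = mean activation of at least 80% with every replicate also reaching 80%; inconclusive = mean reaches 80% but some replicate falls short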;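 also: 0% = neutral control wells and 100% = parthenolide positive control wells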
Wnt act – activators of Wnt/beta-catenin signaling; hit rate 1.2% among 300,000; Wnt/beta-catenin reporter cell assay, activator, plate reader; activation, % at 9.35 µM; in the data active = activation above about 30%, passing the limit was not always enough; inconclusive = no clear call, values can overlap the other calls;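 also: 0% = neutral control wells and 100% = positive control wells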
AHR activator – human AHR activation. P35869. AHR-responsive luciferase reporter cells, luminescence. activation, % at 5 µM. hit rate 2.5% among 320,000. AID 2796; in the data active = activation above about 47%;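 also: 0% = vehicle wells and 100% = reference agonist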
Target sequence (P35869 whole entry, looked up): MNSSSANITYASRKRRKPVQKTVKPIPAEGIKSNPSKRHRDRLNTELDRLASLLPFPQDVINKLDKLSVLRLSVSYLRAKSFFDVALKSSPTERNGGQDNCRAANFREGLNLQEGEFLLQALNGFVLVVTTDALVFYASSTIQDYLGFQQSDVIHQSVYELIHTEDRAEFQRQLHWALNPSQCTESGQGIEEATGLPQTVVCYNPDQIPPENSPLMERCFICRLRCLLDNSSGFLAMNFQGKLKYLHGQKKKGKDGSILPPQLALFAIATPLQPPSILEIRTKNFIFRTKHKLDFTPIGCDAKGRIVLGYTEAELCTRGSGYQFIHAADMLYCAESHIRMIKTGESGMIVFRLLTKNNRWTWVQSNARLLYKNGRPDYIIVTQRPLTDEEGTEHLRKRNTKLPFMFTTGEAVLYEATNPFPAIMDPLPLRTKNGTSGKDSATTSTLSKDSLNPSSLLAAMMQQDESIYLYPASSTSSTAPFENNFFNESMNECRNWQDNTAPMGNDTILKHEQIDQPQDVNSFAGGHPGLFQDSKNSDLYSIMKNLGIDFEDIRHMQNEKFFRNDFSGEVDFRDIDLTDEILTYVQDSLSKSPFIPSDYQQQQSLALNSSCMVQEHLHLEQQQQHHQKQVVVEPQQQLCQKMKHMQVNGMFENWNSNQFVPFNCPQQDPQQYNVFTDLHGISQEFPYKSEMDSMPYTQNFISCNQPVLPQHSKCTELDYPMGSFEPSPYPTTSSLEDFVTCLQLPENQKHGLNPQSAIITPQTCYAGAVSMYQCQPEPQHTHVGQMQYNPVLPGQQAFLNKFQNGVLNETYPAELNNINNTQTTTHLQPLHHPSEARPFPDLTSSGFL
The depositor's hits bear a star; ? = inconclusive; · = no result given. Shown are actives, neighbours in structure and some others; about 4.2% of the full set was active somewhere.

SMILES | FXN GAA850 act | esBAF inh | MITF TRPM1 HTS | Wnt act | AHR activator
CC1CCC(NC(=O)C2CCN(c3c4c(nc5ncnn35)CCC4)CC2)CC1 (stereo not drawn) | 1 | 41* | · | · | 1
Cc1cccc(CNC(=O)c2ccc3c(c2)N(C)CCS3)c1 | -1 | 17 | 6 | 0 | 33
Fc1cccc(/C=N/Nc2nncc3ccccc23)c1 | 0 | -4 | 15 | 0 | 55*
Cc1ncoc1C(=O)Nc1ncc([N+](=O)[O-])s1 | 4 | · | 10 | 37* | 11
COCc1cc(=O)[nH]c(Nc2nc3ccc(C)cc3o2)n1 | -15 | · | -6 | · | 48*
COc1ccc(-c2nc(SCC(=O)NC3CCCC3)c(-c3ccc(OC)cc3)[nH]2)cc1 | -2 | 21 | -8 | -2 | 49*
O=C(c1cc(-c2cccc(O)c2)on1)N1CCOCC1 | 3 | 2 | · | 45* | -1
Cc1cc(/C=C(/C#N)c2nc3ccccc3[nH]2)c(C)n1-c1cccc([N+](=O)[O-])c1 | -1 | · | 5 | · | -5
CN(C)c1ccc(-c2nc3cnccn3c2Nc2ccc3c(c2)OCCO3)cc1 | 6 | 20 | 15 | -3 | 27
CCNC(=O)C[C@H]1CC[C@H]2[C@@H](COc3ccc(NC(=O)Cc4cccs4)cc3C(=O)N2C)O1 | · | 5 | · | · | ·
O=C(NCC1CCCO1)c1ccc(-c2ccccc2Cl)o1 (stereo not drawn) | 4 | · | 130* | -4 | 10
CCOc1ccccc1N=NC1C(=O)N(C(N)=S)N=C1C (stereo not drawn) | -2 | -2 | -9 | -1 | 65*
COc1ccc(-c2cc(-c3ccc(Cl)cc3)n[nH]2)c(O)c1 | 5 | · | 122* | 41* | 7
Cc1ccccc1C(=O)Nc1ccccc1-n1cccc1 | -2 | -3 | -2 | -1 | 5
COC(=O)[C@H]1[C@H](CO)[C@H]2Cn3c(ccc(-c4cccc(F)c4)c3=O)[C@H]2N1C(C)=O | · | 0 | · | · | ·
C=CCn1c(=N)n(CC(=O)c2ccc(Cl)cc2)c2ccccc21 | -1 | 12 | · | 7 | 79*
C[C@H](CO)N1C[C@H](C)[C@@H](CN(C)S(=O)(=O)c2ccccc2)Oc2c(NC(=O)C3CCOCC3)cccc2C1=O | · | -3 | · | · | ·
Cc1cccc(C(=O)Nc2sc(-c3ccccc3)cc2C(=O)O)c1 | 3 | 68* | 93* | 26 | 9
CCCc1cc(C(=O)Nc2ccccc2SC)no1 | 0 | 51* | · | -2 | 4
CCNC(=O)C[C@@H]1CC[C@H]2[C@H](COc3ccc(NC(=O)Nc4ccc(Cl)cc4)cc3C(=O)N2C)O1 | · | 0 | · | · | ·
COc1ccc(OCCNc2cc(N3CCOCC3)ccc2[N+](=O)[O-])cc1 | 3 | 18 | -4 | · | 1
CCCN1[C@@H]2Cn3c(ccc(-c4ccncc4)c3=O)[C@H]1[C@@H](C(=O)NCCc1cn(C)cn1)[C@@H]2CO | · | -1 | · | · | ·
O=C(Nc1ccc(N2CCOCC2)cc1)c1cc2ccccc2o1 | 6 | 46* | 72 | · | 0
OCCNc1nc(Nc2ccccc2)nc(Nc2ccccc2)n1 | 2 | 6 | 9 | · | 48*
COc1cccc(C2=CC(c3cccc(OC)c3OC)n3nnnc3N2)c1 (stereo not drawn) | -2 | 47* | 12 | · | 10
SMILES | FXN GAA850 act | esBAF inh | MITF TRPM1 HTS | Wnt act | AHR activator
O=C(Nc1cccc(-c2cn3cccnc3n2)c1)c1ccc2c(c1)OCO2 | 1 | 27 | 36 | · | 49*
O=c1[nH]cnc2c1c(-c1ccccc1)cn2-c1ccccc1 | 3 | -7 | 16 | 2 | 9
CCCCn1cnc2c(oc3ccccc32)c1=O | 5 | ? | 99* | 9 | ·
Cc1c(/C=C2\NC(=O)NC2=O)c2ccccc2n1C | -1 | -12 | · | 0 | 75*
COc1ccc(C(O)c2nc(-c3ccc4ccccc4c3)cs2)cc1 (stereo not drawn) | 3 | 58* | · | 1 | ·
O=C1N=NC(=O)N1c1ccccc1 | 4 | 12 | 1 | -1 | -2
Cc1noc(C)c1S(=O)(=O)N(C)C[C@H]1Oc2ccc(NC(=O)NC3CCCCC3)cc2CC(=O)N([C@@H](C)CO)C[C@@H]1C | · | -2 | · | · | ·
N#Cc1cnc2cc(-c3ccccc3)nn2c1N | 4 | 10 | · | -2 | 32
O=C(c1ccccc1)c1coc2ccc(O)c(Cl)c12 | 5 | ? | 76 | 0 | -1
COc1ccc(-c2cc(C(=O)NCc3ccccc3)no2)cc1OC | 1 | -8 | 8 | · | -4
COc1ccc2c(c1)CCC1C2=NN(/C(C)=C\C(C)=O)C1c1ccc(F)cc1 (stereo not drawn) | 4 | · | 27 | 52* | 60*
CCOC(=O)c1c(C)[nH]c(N=Nc2ccc(C)cc2)c1C | 5 | 62* | 124* | · | -6
O=[N+]([O-])c1ccccc1-c1cc(-c2ccccc2O)n[nH]1 | 8 | 55* | 45 | 36* | 23
O=C(Nc1cccc(Cl)c1)OCCOc1ccccc1 | 5 | 61* | 80 | 7 | ·
Clc1ccc(/C=N\Nc2ccccc2)cc1 | 3 | 42* | · | 4 | 14
CN1CCN(C(=O)c2cc3c(c(-c4cccc(-c5ccc(C(=O)N(C)C)cc5)c4)n2)[C@H](CCO)N([S@@](=O)C(C)(C)C)C3)CC1 | · | -2 | · | · | ·
CC(C)NC(=O)N[C@@H]1CC[C@@H](CCn2cc(-c3ccc(F)cc3)nn2)O[C@H]1CO | · | 15 | · | · | ·
CNC(=O)C[C@H]1CC[C@H]2[C@@H](COC[C@H](O)CN2Cc2ccccc2F)O1 | · | -3 | · | · | ·
C[C@H]1CN([C@@H](C)CO)C(=O)c2c(c3ccccc3n2C)-c2ccccc2CO[C@H]1CN(C)C(=O)C1CC1 | · | -2 | · | · | ·
O=C(OCc1nc2ccccc2s1)c1ccccc1O | 1 | · | ? | 15 | 7
CCN(CC)c1ccc2cc(C(=O)Nc3ccccn3)c(=O)oc2c1 | 1 | 49* | 10 | 27 | -3
COc1ccc(NC(=O)Nc2cccc3c2O[C@H](CN(C)C(=O)Nc2ccc(OC)cc2)[C@@H](C)CN([C@@H](C)CO)C3=O)cc1 | · | 2 | · | · | ·
CCOc1cc(C(=O)NCCCn2ccnc2)cc(OCC)c1OCC | 0 | · | -19 | -4 | 50*
Cn1nccc1C(=O)OCC(=O)Nc1nc(-c2ccccc2)cs1 | 1 | · | 42 | · | 8
CCOC(=O)C(NC(=O)c1ccc(F)cc1)(Nc1sc2c(c1C(N)=O)CCC2)C(F)(F)F (stereo not drawn) | 1 | · | -10 | 108* | 3
SMILES | FXN GAA850 act | esBAF inh | MITF TRPM1 HTS | Wnt act | AHR activator
C[C@H](CO)N1C[C@H](C)[C@@H](CN(C)C(=O)CCC(F)(F)F)OCCCC[C@H](C)Oc2ccc(NS(C)(=O)=O)cc2C1=O | · | -5 | · | · | ·
CCN(C(=O)c1ccc2c(Cl)c3c(nc2c1)CCC3)c1ccc(C)c(C)c1 | -3 | -4 | -2 | -3 | 2
N#Cc1cc2c(nc1SCc1ccccc1)CCC2 | -1 | · | · | · | -2
COc1cc(OC)c(C(=O)O/N=C(\N)c2ccccn2)cc1OC | 1 | 11 | 26 | 2 | 3
CSc1ccccc1COC(=O)Nc1ccccc1C | 2 | 6 | 6 | -1 | 0
Cc1cc(C(=O)OCc2nnc(-c3ccccc3)o2)c(C)n1-c1ccccc1 | 0 | 26 | 4 | · | 2
